According to PubChem BioAssay (NCATS):
Results filed as inconclusive are left out. Activity calls are given as the source filed them. Calls come from the whole dose curve; as a rule, active = well fitted inhibition curve with a large enough effect; inconclusive = small, poorly fitted or top-dose-only effect; inactive = flat fitted curve, though single readings scatter.

Assays:
Test in all cases: Cytotoxic Profiling of Annotated Libraries Using Quantitative High-Throughput Screening (AID 1296008); note: nearly all actives have a fitted effect of over 60% in size
Details in all cases: Five cell lines viability, CellTiter-Glo ATP luminescence, 48-72 h; max response: hits give low values
CRL-7250 = system: CRL-7250
Method in brief: (§1)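 Cells exposed to compounds for 48 or 72 hr at 37 degrees Celsius. Viability read as ATP-coupled luminescence with CellTiter-Glo after 10 min at room temperature.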

HEK293 = system: HEK293
Method in brief: as §1

HaCat = system: HaCat
Method in brief: as §1

KB-3-1 = system: KB-3-1
Method in brief: as §1

NIH3T3 = system: NIH3T3
Method in brief: as §1

Measured: max response
% is set by controls: 0 for no effect and ±100 for the full control effect.

COc1ccc(OC)c(C2C(C#N)=C(N)Oc3n[nH]c(-c4ccc5ccccc5c4)c32)c1 (stereo not given)
inactive: CRL-7250 | HEK293 0.943% | HaCat -8.38% | KB-3-1 | NIH3T3

CCCc1[nH]nc2c1C(c1cc(Cl)cc(Cl)c1O)C(C#N)=C(N)O2 (stereo not given)
inactive: CRL-7250 -0.63% | HEK293 -17.1% | HaCat | KB-3-1 | NIH3T3

CC(/C=C/C=C(\C)C(=O)O[C@@H]1O[C@H](CO[C@@H]2O[C@H](CO)[C@@H](O)[C@H](O)[C@H]2O)[C@@H](O)[C@H](O)[C@H]1O)=C\C=C\C=C(C)\C=C\C=C(/C)C(=O)O[C@@H]1C[C@](O)(C(=O)O)C[C@@H](O)[C@H]1OC(=O)/C=C/c1ccc(O)c(O)c1
inactive: CRL-7250 -12.4% | HEK293 2.1% | HaCat 1.58% | KB-3-1 5.86% | NIH3T3

CC1(C)CC[C@]2(C(=O)O)CC[C@]3(C)C(=CCC4[C@@]5(C)CC[C@H](O)C(C)(C)C5CC[C@]43C)C2C1 (stereo not given in full)
inactive: CRL-7250 | HEK293 -9.46% | HaCat | KB-3-1 2.08% | NIH3T3 -3.2%

C/C=C1/[C@H](O[C@@H]2O[C@H](CO)[C@@H](O)[C@H](O)[C@H]2O)OC=C(C(=O)OC)[C@H]1CC(=O)OCCc1ccc(OC(=O)C[C@@H]2C(C(=O)OC)=CO[C@@H](O[C@@H]3O[C@H](CO)[C@@H](O)[C@H](O)[C@H]3O)/C2=C/C)cc1
inactive: CRL-7250 -8.75% | HEK293 -1.34% | HaCat | KB-3-1 | NIH3T3 2.32%

CC1(C)CC[C@]2(C(=O)O)[C@H](O)C[C@]3(C)C(=CCC4[C@@]5(C)CC[C@H](O[C@@H]6OC[C@@H](O)[C@H](O)[C@H]6O)[C@@](C)(C(=O)O)C5CC[C@]43C)[C@@H]2C1 (stereo not given in full)
inactive: CRL-7250 -5.63% | HEK293 0.0666% | HaCat | KB-3-1 9.63% | NIH3T3 0.796%

C=C1CC2C3(C)C=CC(=O)OC(C)(C)C3CC(OC(C)=O)C2(C)C2C(=O)OC(C)C(=O)C12C (stereo not given)
inactive: CRL-7250 -1.41% | HEK293 -7.78% | HaCat | KB-3-1 1.96% | NIH3T3

C[C@@H]1CCC2C(C)(C)[C@H](O)[C@H](O)C[C@]2(C)[C@@]12Cc1c(O)cc3c(c1O2)CN(CCCC(=O)O)C3=O (stereo not given in full)
inactive: CRL-7250 -7.06% | HEK293 -1.57% | HaCat | KB-3-1 3.58% | NIH3T3 4.1%

C/C=C(/C)C(=O)OC1C(OC(C)=O)C23C(O)OC4(CCC5C6(C)CCC(OC7OC(C(=O)O)C(O)C(OC8OC(CO)C(O)C(O)C8OC8OC(C)C(O)C(O)C8OC8OCC(O)C(O)C8O)C7OC7OC(CO)C(O)C(O)C7O)C(C)(C)C6CCC5(C)C4(C)CC2OC(C)=O)C3CC1(C)C (stereo not given)
inactive: CRL-7250 1.39% | HEK293 | HaCat 1.22% | KB-3-1 4.58% | NIH3T3 -12.1%

CC(=O)O[C@H]1[C@H](OC(=O)C(C)C)[C@]2(C)OC3(CC[C@]2(C)[C@H]2CCC[C@]4(CO4)[C@]12C)COC(=O)C3 (stereo not given in full)
inactive: CRL-7250 -5.19% | HEK293 -0.769% | HaCat | KB-3-1 4.61% | NIH3T3 -0.316%

CC(C)(O)C1CC=C(C(=O)OC[C@H]2O[C@@H](Oc3cc(C(=O)O)cc(O)c3O)[C@H](O)[C@@H](O)[C@@H]2O)CC1 (stereo not given in full)
inactive: CRL-7250 1.76% | HEK293 3.21% | HaCat | KB-3-1 | NIH3T3

C=C(C(=O)O)C1CC(O)C2(C)CCCC(C)(O)C2C1 (stereo not given)
inactive: CRL-7250 | HEK293 -8.07% | HaCat -11.8% | KB-3-1 0.961% | NIH3T3

CC(C)=CCC[C@](C)(O[C@@H]1O[C@H](CO[C@@H]2O[C@@H](CO)[C@H](O)[C@H]2O)[C@@H](O)[C@H](O)[C@H]1O)[C@H]1CC[C@]2(C)[C@@H]1[C@H](O)C[C@@H]1[C@@]3(C)CC[C@H](O[C@@H]4O[C@H](CO)[C@@H](O)[C@H](O)[C@H]4O[C@@H]4O[C@H](CO)[C@@H](O)[C@H](O)[C@H]4O)C(C)(C)[C@@H]3CC[C@]12C
inactive: CRL-7250 2.09% | HEK293 -3.56% | HaCat | KB-3-1 | NIH3T3 -28.7%

C=C1CC[C@H]2[C@@](C)(CCC(OC3OC(CO)C(O)C(O)C3O)[C@@]2(C)CO)C1C(=O)CC1=CCOC1=O (stereo not given in full)
inactive: CRL-7250 | HEK293 -9.97% | HaCat | KB-3-1 | NIH3T3
